Bioassay records (PubChem)
B2AR arrestin ag – agonists recruiting beta-arrestin to human beta2-adrenergic receptor; HTLA Tango cells, beta-arrestin recruitment, luciferase luminescence, 18 h; 44,000 tested, under 10 active; Potency, µM (top dose mostly 46.1 µM), usual class: activators; AID 1347077;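 also: potency is read from the fitted curve at half-maximal effect; 0% = DMSO and full agonism = EC100 isoproterenol or metaproterenol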
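Ligand-induced beta-arrestin recruitment to recombinant beta2-AR is measured via a tTA-driven luciferase reporter in Tango cells after 18 hr compound exposure at 37 degrees C. Concentrations span up to 46 microM.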
GALC G270D up – galactocerebrosidase G270D activity enhancement, cell-based; 145M-Twi-hGALC-G270D cells (Twitcher mouse brain line with human GALC G270D), HMU-beta-Gal fluorescence, 48 h; Potency, µM (titrated, usually from 57.5 µM), usual class: activators; 0.1% of 45,000 active; AID 1159614; also: potency is read from the fitted curve at half-maximal effect; 0% is about no effect; nearly all actives have a fitted effect of over 65% in size
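Live 145M-Twi cells (Twitcher mouse brain-derived, GALC-null) stably expressing human GALC-G270D, with a wild-type GALC line, were compound-treated. Residual GALC activity was then read as fluorescence from 0.1 mM final HMU-β-gal at pH 5.2; higher signal means activation.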
DRV1 agonist – activates human resolvin D1 receptor GPR32; O75388; 2.5% of 48,000 active; activation, % at 76.9 µM; CHO-K1 GPR32 beta-arrestin PathHunter luminescence, 90 min; zero percent set by DMSO-only wells;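 active = activation of at least 60% and not above a set upper limit, about 1 call in 100 departs from these limits; inconclusive = activation of 40% to 60%, or above that upper limit; inactive = activation under 40%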; also: 0% is about no effect
Target sequence (O75388 whole entry, looked up): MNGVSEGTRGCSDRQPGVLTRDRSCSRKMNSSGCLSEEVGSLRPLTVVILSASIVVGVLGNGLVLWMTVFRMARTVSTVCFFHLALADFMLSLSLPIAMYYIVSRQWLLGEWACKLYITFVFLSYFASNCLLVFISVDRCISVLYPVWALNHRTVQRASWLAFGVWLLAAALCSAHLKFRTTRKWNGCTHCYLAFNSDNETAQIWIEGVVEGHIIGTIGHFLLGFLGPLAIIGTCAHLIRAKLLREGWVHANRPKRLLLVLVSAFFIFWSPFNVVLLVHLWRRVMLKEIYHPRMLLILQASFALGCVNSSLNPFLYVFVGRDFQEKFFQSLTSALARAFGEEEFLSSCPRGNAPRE
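Using DMSO wells as EC0, agonist-induced signal was taken as chemiluminescence from beta-Gal reconstituted upon beta-arrestin recruitment to GPR32 in CHO-K1 cells after 90 min compound treatment.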
FH mod – Identification of activators of human fumarate hydratase by quantitative high-throughput screening; FH coupled MDH/diaphorase resazurin fluorescence, 15 min; Potency, µM (highest dose often 79.9 µM), for the others: at the top dose activity change, negative = inhibition, most hits filed as inhibitors; 0.22% of 54,000 active; also: potency is read from the fitted curve at half-maximal effect; % is scaled to controls: 0 for no effect and ±100 for the full control effect; the screen sought activators but most active calls are inhibition curves; nearly all actives have a fitted effect of over 45% in size
GALK inhibitor – GALK (human) enzyme inhibition. AID 1347072. 44,000 tested, under 10 active. Potency, µM (top dose mostly 57.5 µM), without a hit: top-dose activity, negative = inhibition, most hits filed as inhibitors. recombinant GALK, Kinase-Glo ATP luminescence, 1 h. P51570;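 also: plate controls were full GALK reaction for no effect and reaction lacking GALK for full effect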
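Compounds were pinned into ATP buffer, then GALK-galactose mix was added (final 5 nM enzyme, 35 uM ATP, 100 uM galactose, pH 8.0). After 1 h at room temperature, Kinase-Glo Plus was added and luminescence read.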
TSG101-PTAP inh – TSG101-PTAP interaction inhibition, HIV-1 budding; Fluorescence polarization, FITC-PTAP peptide/Tsg101, 20 min; Potency, µM (titrated, usually from 115 µM), hits mostly inhibitors; 44,000 tested, under 10 active; also: potency is read from the fitted curve at half-maximal effect; 0% is about no effect
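Compounds pinned into 10 uM Tsg101 binding domain, then 50 nM FITC-PTAP peptide added in pH 7.5 HEPES buffer; FP read after 20 min, room temperature. Total S+P intensity flags fluorescent compounds; active cut-off <25 µM, efficacy <60%.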
Numbers without * were called inactive; i = inactive; u = inconclusive; x = no result given; ! = not confirmed by another sample; [ ] = another dose, or the depositor's remark. Rows were chosen to be rich in hits. Some 2.8% of all compounds tested hit in one or more screens of this group. Unless noted, calls follow the shape of the dose curve; as a rule, active = well fitted curve in the direction sought with a large enough effect; inconclusive = small, poorly fitted or top-dose-only effect, or another doubt; inactive = no such curve, though single readings can be large; an effect the other way counts as inactive or inconclusive.

SMILES	B2AR arrestin ag	GALC G270D up	DRV1 agonist	FH mod	GALK inhibitor	TSG101-PTAP inh
COc1cc(C(=O)O)ccc1NC(=O)C1NC(CC(C)(C)C)C(C#N)(c2ccc(Cl)cc2F)C1c1cccc(Cl)c1F (centres undefined)	x	x	x	31.6µM*	x	x
Cc1ccccc1-c1nc2scc(CCNS(=O)(=O)c3ccccc3)n2n1	i	i	75.3*	-25.2%	-3.0%	i
Cc1ccccc1C(=O)OCc1cc(=O)n2c(C)csc2n1	i	i	75.1*	2.7%	-1.1%	i
COc1ccc(C(=O)NCC(c2cccs2)S(=O)(=O)c2ccc(F)c(C)c2)cc1 (centres undefined)	i	i	66.1*	-8.8%	-0.9%	i
COc1ccc(N2CCN(C(=O)CCNS(=O)(=O)c3ccc4c(c3)CCN4C(=O)C3CC3)CC2)cc1	i	i	20.2	-4.6%	1.7%	i
C[C@H](NCc1ccc(OCc2cccc(F)c2)cc1)C(N)=O	x	x	x	-2.0%[53.3 µM]	x	x
CC(=O)OC1C(O)CC(O[C@@H]2O[C@H](CO)[C@@H](O)[C@H](O)[C@H]2O)C2CCC3C(=O)OC(c4ccoc4)CC3(C)C21 (some centres undefined)	x	x	x	-0.2%[53.3 µM]	x	x
Cc1ccc(S(=O)(=O)NCCc2csc3nc(-c4ccccc4F)nn23)cc1C	i	i	105.1*	-0.9%	-1.1%	i
CCn1c(=O)cc(OCC(=O)NCc2ccccc2Cl)c2ccccc21	i	i	71.5*	1.8%	-1.8%	i
COc1ccc(NC(=O)CC2Nc3cccc4cccc(c34)NC2=O)cc1 (centres undefined)	i	i	28.7	-16.2%	0.0%	i
Cc1ccccc1Nc1c(-c2cccnc2)nc2cccc(C)n12	i	i	0.3	26.1%	0.5%	i
Cc1ccc(CN2C(=O)C(O)(c3c[nH]c4ccccc34)c3cc(Cl)ccc32)cc1 (centres undefined)	i	i	87.0*	u	-4.9%	i
CCCCC#Cc1nc(NC)c2ncn([C@@H]3O[C@H](CO)[C@@H](O)C3O)c2n1 (some centres undefined)	x	x	x	-8.1%[53.3 µM]	x	x
COCCN1CCN(Cc2ccc(-c3n[nH]c4c3C(=O)c3c(NC(=O)NN5CCOCC5)cccc3-4)cc2)CC1	x	x	x	4.0%	x	x
Cc1nn(Cc2ccc(Cl)cc2)c(C)c1NC(=O)c1noc2c1CCc1ccccc1-2	i	x	107.2*	x	1.6%	i
CN(C)CC1CCn2cc(c3ccccc32)C2=C(C(=O)NC2=O)c2cn(c3ccccc23)CCO1 (centres undefined)	x	x	x	-0.4%	x	x
COc1ccc(NC(=O)CN(C)S(=O)(=O)c2ccc3[nH]c4c(c3c2)CCCC4)cc1Cl	i	i	90.6*	-27.8%	-7.1%	i
CCc1ccc(Sc2cc(C(=O)NC(C)CC)c3ccccc3n2)cc1 (centres undefined)	i	i	74.7*	-17.7%	1.5%	i
CNCc1ccc(-c2cc(-c3nc(-c4ccc(S(=O)(=O)C(C)C)cc4)cnc3N)on2)cc1	x	x	x	3.4%	x	x
Cc1noc(C)c1S(=O)(=O)N1CCC(C(=O)Nc2ccc(Br)cc2)CC1	i	i	5.3	1.3%	-9.5%	i
Cc1ccc(NC(=O)CC2Oc3ccc(C)cc3NC2=O)c(C)c1 (centres undefined)	i	i	0.2	-2.7%	1.4%	i
Cc1cc(C(=O)N2Cc3cnn(C)c3Nc3ccccc32)ccc1CNC(=O)N1CCC[C@H]1C(=S)N1CCCN(C)CC1	x	x	x	5.3%	x	x
O=S(=O)(c1ccccc1)n1nc(-c2ccc(Cl)cc2)nc1NCc1ccc(F)cc1	i	i	71.6*	u	1.7%	i
CCN1C(=O)CC(C(=O)Nc2ccc(OC)cc2)SC1=Nc1ccc(C)c(C)c1 (centres undefined)	i	i	13.2	-2.5%	0.0%	i
CN1C(=O)c2cccc3c(S(=O)(=O)Nc4cccc(C(=O)O)c4)ccc1c23	i	i	-18.1	u	3.5%	i
Cc1cc2c(c(=O)o1)C=C1CC[C@H]([C@H](C)Cn3cnc(=N)c4[nH]cnc43)C[C@@H]1O2	x	x	x	-5.7%	x	x
